Only some compounds are listed: those with a hit (about 14% of all), similar ones and a draw of the others.
HSD17B inhib: blocks hydroxysteroid 17-beta dehydrogenase activity | 7.6% of 75,000 active | Potency, µM (titrated, usually from 57.1 µM), for the others: at the highest dose activity change, negative = inhibition, hits mostly inhibitors | Q99714 | recombinant HSD17B10, NADH fluorescence kinetic | AID 893;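 also: the protocol describes HADH2 (HSD17B10) and not the HSD17B4 of the title; potency is read from the fitted curve at half-maximal effect; % is scaled to controls: 0 for no effect and ±100 for the full control effect; nearly all actives have a fitted effect of over 70% in size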
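20 nM HADH2, pH 9.0 Tris/Tween; cpd preinc 15 min RT; start w/ 1 mM NAD+ + 90 uM b-hydroxybutyryl-CoA; kinetic fluor ex360/em450 q30s x 4 min; delta last-first.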
CRE Fsk mod: CRE-bla signaling modulation under forskolin stimulation. CHO CRE-bla reporter (cAMP response element driving beta-lactamase), forskolin EC10, beta-lactamase ratio. Potency, µM (series often up to 38.2 µM), for the others: at the top dose activity change, negative = inhibition, actives largely listed as activators. 2.5% of 71,000 active; active = well fitted activation curve with a large enough effect in the signal ratio, with a control signal flat, not every such curve was filed as active; inconclusive = small, poorly fitted or top-dose-only effect, or effect the other way, or a change in a side signal; the % refers to the signal ratio; also: potency is read from the fitted curve at half-maximal effect; % of control where 0% means no effect
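Forskolin analogue NKH 477 at EC10 stimulated CRE-driven beta-lactamase in CHO cells alongside compound dilution series. Beta-lactamase was measured with CCF4, excitation 405 nm, emission ratio 460/530 nm.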
HADH2 inh: inhibitors of human HADH2 dehydrogenase. AID 886. Potency, µM (series often up to 57.1 µM), for the others: at the top dose activity change, negative = inhibition, hits mostly inhibitors. recombinant HADH2, NADH fluorescence, beta-hydroxybutyryl-CoA. 3.4% of 73,000 active. Q99714; also: potency is read from the fitted curve at half-maximal effect; % is scaled to controls: 0 for no effect and ±100 for the full control effect; nearly all actives have a fitted effect of over 60% in size
Target sequence (Q99714 whole entry, looked up, one chain of several): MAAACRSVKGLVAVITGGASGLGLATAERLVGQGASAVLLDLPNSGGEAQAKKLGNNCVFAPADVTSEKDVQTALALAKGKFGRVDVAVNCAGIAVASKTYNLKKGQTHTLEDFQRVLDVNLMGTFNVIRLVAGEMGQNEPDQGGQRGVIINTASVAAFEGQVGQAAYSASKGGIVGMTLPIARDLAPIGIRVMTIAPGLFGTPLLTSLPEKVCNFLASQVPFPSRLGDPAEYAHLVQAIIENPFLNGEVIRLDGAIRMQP
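Buffer 100 mM Tris-HCl pH 9.0/0.01% Tween-20; HADH2 20 nM; NAD+ 1 mM; beta-hydroxybutyryl-CoA 90 uM (all final). 15 min cpd preincubation, RT.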
A350 autofl: compound fluoresces in the Alexa 350 spectral region; 11% of 59,000 active; max dye-equivalent concentration, M; AID 590; Compound autofluorescence, 340/450 nm, Alexa 350 dye-equivalents; active compounds read high; in the data active = max dye-equivalent concentration above about 10 nM; inconclusive = mostly about 1.1 nM to 9.6 nM
4-MU autofl: compound fluoresces in the 4-MU spectral region | compound autofluorescence, 340/450 nm, 4-MU equivalents; active compounds read high | max dye-equivalent concentration, M | 11% of 59,000 active | AID 589; in the data active = max dye-equivalent concentration above about 10 nM; inconclusive = mostly about 1.1 nM to 9.6 nM
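Compounds in 100 mM Tris, pH 8.0, sat 15 min at room temperature before fluorescence was read at 340 nm excitation/450 nm emission; a per-plate six-point 4-MU standard curve converted signals to dye-equivalent concentration at each compound concentration.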
AID923: qHTS Assay for Allosteric/Competitive Inhibitors of Caspase-1: Spectroscopic Profiling in AFC Spectral Region; Potency, µM (top dose mostly 57.5 µM), inactives show at the top dose fluorescence increase, hits mostly activators; 1.1% of 75,000 active; compound fluorescence, AFC spectral region (405/520 nm); also: potency is read from the fitted curve at half-maximal effect; 0% is about no effect
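Baseline compound fluorescence (AFC region, 405 nm ex/520 nm em) taken from the intercept of kinetic reads with 50 nM caspase-1 and 5 uM Ac-WEHD-AFC; normalized to an on-plate AFC standard curve; compounds titrated up to 57 uM.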
* marks the source's active call; other numbers are inactive results; i = inactive; ? = inconclusive; · = no result given; ! = not active in a repeat; [ ] = remark or other dose. Unless noted, calls follow the shape of the dose curve; as a rule, active = well fitted curve in the direction sought with a large enough effect; inconclusive = small, poorly fitted or top-dose-only effect, or another doubt; inactive = no such curve, though single readings can be large; an effect the other way counts as inactive or inconclusive.

SMILES | HSD17B inhib | CRE Fsk mod | HADH2 inh | A350 autofl | 4-MU autofl | AID923
N#Cc1cccc(-c2nc(NCc3cccnc3)c3ccccc3n2)c1 | ? | 10µM* | -13% | i | i | 11%
O=c1oc2ccccc2cc1-c1cn2cccnc2n1 | 25µM* | 2% | ? | 4.5e-07M* | 4.8e-07M* | 9%
O=c1c2ccccc2nc(SCc2nnc(-c3ccccc3Br)o2)n1-c1ccccc1 | 3% | 2.5µM* | 1% | i | i | -2%
Cc1cc(C)c2[nH]c(=O)c(C(c3nnnn3C(C)(C)C)N3CCN(C(=O)c4ccco4)CC3)cc2c1 (centres undefined) | -16% | ? | -11% | 3.1e-08M* | 3.2e-08M* | 1%
CCN(CC)CCCN(Cc1cc2cc3c(cc2[nH]c1=O)OCO3)C(=O)Nc1ccccc1OC | 32µM* | -5% | -13% | 1.9e-07M* | 2.2e-07M* | 1%
O=C(CCN1CCN(c2ccc(F)cc2)CC1)Nc1ccc(F)cc1 | -13% | ? | 2% | 1.2e-08M* | 1e-08M* | 0%
Cc1cnc(CNc2ncncc2-c2ccccc2CN(C)C)cn1 | -16% | 3% | 13µM* | i | i | -3%
N[C@@H](C(=O)O)c1cc(O)ccc1Cl | 1% | ? | -6% | · | · | -5%
CN1CCc2ccccc2Cc2[nH]c3ccccc3c2CC1 | -5% | -24% | -13% | i | i | 7%
COc1cc2cc(CN(Cc3cccnc3)C(=O)NCc3ccccc3)c(=O)[nH]c2cc1OC | 25µM* | 5% | -29% | 2.2e-07M* | 2.5e-07M* | 2%
CCOc1cc(N2CCOCC2)c(OCC)cc1NC(=O)c1nc2nc(C)cc(C)n2n1 | -2% | 5µM* | -5% | ? | ? | -2%
CN(C)Cc1ccccc1-c1nccc(Nc2ccc(F)cc2)n1 | 6% | -3% | 5% | i | i | 4%
Cc1cccc2cc(C(c3nnnn3Cc3ccccc3)N3CCN(C)CC3)c(=O)[nH]c12 (centres undefined) | -18% | 0% | 3% | 2.9e-08M* | 3e-08M* | 1%
COc1ccccc1-c1cncnc1-n1ccnc1 | ? | -11% | 0% | i | i | -3%
CCOC(=O)c1c(C)n(C)c2ccc(OC(=O)c3ccoc3)cc12 | -8% | ? | -4% | ? | i | 0%
CN1/C(=C\C(=O)COC(=O)Cn2nnc(-c3ccccc3)n2)C(C)(C)c2ccccc21 | 14% | ? | -6% | 3.5e-08M* | 3e-08M* | 0%
CCC(=O)N1CCc2cc(S(=O)(=O)N3CCc4ccccc4C3)ccc21 | -7% | 4% | 9% | i | i | -1%
COC(=O)Nc1sccc1C(=O)Nc1sccc1C(=O)OC | -27% | 26% | -3% | ? | 1.1e-08M* | 0%
COc1cccc(NC(=O)c2oc3ccccc3c2NC(=O)c2ccc3c(c2)OCO3)c1 | 32µM* | 14% | -21% | 1.5e-07M* | 1.8e-07M* | 1%
c1ccc(-c2nc(-c3ccco3)cs2)nc1 | 32µM* | 9% | -14% | 7e-08M* | 5.4e-08M* | 2%
CCOC(=O)N1CCN(S(=O)(=O)c2ccc3c(c2)CCN3C(=O)CC)CC1 | 0% | -1% | 5% | 4.8e-08M* | 5e-08M* | 5%
CCCn1c(-c2ccc(F)cc2)nc2c(NCCCN(CCO)CCO)nc(C)nc21 | 25µM* | 14% | 29% | · | · | 0%
CS(=O)(=O)N1CCC2(CC1)CN(c1ccccn1)C2 | 32µM* | 11% | -11% | i | i | 0%
COc1ccccc1-c1cc(Nc2ccc(F)cc2)ncn1 | ? | ? | 9% | i | i | 5%
CS(=O)(=O)N1CCC[C@@]2(CCN(c3ccccc3)C2)C1 | 1% | -6% | -1% | i | i | 3%
COCCn1nnnc1CN1C2CCCC1CC(NC(C)=O)C2 (centres undefined) | 13% | -12% | -9% | 1.5e-08M* | 1e-08M* | 0%
COc1ccc(CCNc2oc(COc3ccccc3F)nc2C#N)cc1OC | -7% | 3% | 19% | i | i | 3%

Screens: PubChem, National Center for Advancing Translational Sciences (NCATS)
